What was measured:
Experiment in all cases: PBM binding z-score (relative to random genomic background probes); higher = stronger binding; sequences stand for … in GC…GCGATTGACAGCGTAGAATGAAGG
[1] = tested on: FXR:RXRa (NR concentration 270 nM, RXRa partner concentration 90 nM)
Method in brief: (§1)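 For binding z-scores, the reference was random background probes on custom Agilent 4×180K protein-binding microarrays. These arrays were incubated 1 h with ligand-free nuclear receptor dimers in PBS pH 7.4, 2% milk, 0.02% Triton X-100, 1 mM DTT, 0.2 mg/mL BSA and 0.4 mg/ml salmon testes DNA. Fluorescence was scanned after antibody detection of each partner (one per run) and regression-normalized.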

[2] = tested on: LXRa:RXRa (NR concentration 270 nM, RXRa partner concentration 90 nM)
Method in brief: as §1

[3] = tested on: LXRa homodimer (NR concentration 270 nM)
Method in brief: as §1

[4] = tested on: LXRb:RXRa (NR concentration 270 nM, RXRa partner concentration 90 nM)
Method in brief: as §1

[5] = tested on: LXRb homodimer (NR concentration 270 nM)
Method in brief: as §1

[6] = tested on: PPARa:RXRa (NR concentration 270 nM, RXRa partner concentration 90 nM)
Method in brief: as §1

[7] = tested on: PPARg:RXRa (NR concentration 180 nM, RXRa partner concentration 90 nM)
Method in brief: as §1

[8] = tested on: PPARg:RXRa 270nM:90nM, anti-RXR (NR concentration 270 nM, RXRa partner concentration 90 nM)
Method in brief: as §1

[9] = tested on: PPARg:RXRa 30nM:10nM, anti-RXR (NR concentration 30 nM, RXRa partner concentration 10 nM)
Method in brief: as §1

[10] = tested on: PPARg:RXRa 90nM:30nM, anti-RXR (NR concentration 90 nM, RXRa partner concentration 30 nM)
Method in brief: as §1

[11] = tested on: PPARg:RXRa DBDmut IVT, anti-RXR (DBD mutation: RXRa K156A/R161A, NR concentration 270 nM, RXRa partner concentration 90 nM)
Method in brief: as §1

[12] = tested on: PPARg:RXRa IVT, anti-PPARg (NR concentration 270 nM, RXRa partner concentration 90 nM)
Method in brief: as §1

[13] = tested on: PPARg DBDmut:RXRa IVT, anti-PPARg (DBD mutation: PPARg1 K132A/R137A, NR concentration 270 nM, RXRa partner concentration 90 nM)
Method in brief: as §1

[14] = tested on: PPARg DBDmut IVT, anti-PPARg (DBD mutation: PPARg1 K132A/R137A, NR concentration 270 nM)
Method in brief: as §1

[15] = tested on: PPARg homodimer (NR concentration 180 nM)
Method in brief: as §1

[16] = tested on: PXR:RXRa (NR concentration 270 nM, RXRa partner concentration 90 nM)
Method in brief: as §1

[17] = tested on: PXR homodimer (NR concentration 270 nM)
Method in brief: as §1

[18] = tested on: RARa:RXR (NR concentration 270 nM, RXRa partner concentration 90 nM)
Method in brief: as §1

[19] = tested on: RARa homodimer (NR concentration 270 nM)
Method in brief: as §1

[20] = tested on: RARb:RXRa (NR concentration 270 nM, RXRa partner concentration 90 nM)
Method in brief: as §1

Sequence | PBM binding z-score [1] | PBM binding z-score [2] | PBM binding z-score [3] | PBM binding z-score [4] | PBM binding z-score [5] | PBM binding z-score [6] | PBM binding z-score [7] | PBM binding z-score [8] | PBM binding z-score [9] | PBM binding z-score [10] | PBM binding z-score [11] | PBM binding z-score [12] | PBM binding z-score [13] | PBM binding z-score [14] | PBM binding z-score [15] | PBM binding z-score [16] | PBM binding z-score [17] | PBM binding z-score [18] | PBM binding z-score [19] | PBM binding z-score [20]
CCTGCTAGGTCATGGTCATCTAATCTACAGTATG | 3.56 | 2.73 | 0.055 | 1.89 | -0.408 | 3.6 | 2.73 | 3.03 | 0.662 | 1.85 | 4.28 | 3.88 | 0.258 | 0.159 | 1.51 | 1.53 | -0.321 | 2.23 | 0.16 | 3.76
CCGACTGGGGCAAGGCTACCATAACGCACAGCCA | -0.0743 | -0.335 | -0.467 | -0.273 | -1.05 | -0.00984 | 1.08 | 0.83 | -0.201 | 0.0921 | 2.56 | 2.89 | -0.229 | -0.37 | -0.287 | -0.481 | -0.488 | -0.164 | -0.086 | 0.763
CCTACTGGGCCAAAAAGGTCGTTGATGCCGATAA | 0.402 | 0.901 | 0.0143 | 1.24 | -0.786 | 2.45 | 1.08 | 1.81 | 0.344 | 1.24 | 3.16 | 2.91 | -0.0977 | -1.31 | 0.923 | 1.69 | 0.426 | 1.77 | 0.0186 | 1.48
AGTCAAAGTTCAGGACGAGGGAACGTAAAGCACG | 3.73 | 3.68 | 0.988 | 1.57 | 0.379 | 3.05 | 4.52 | 4.88 | 1.99 | 3.87 | -0.374 | 1.46 | 0.293 | 0.513 | 2 | 2.12 | 0.898 | 2.09 | 0.539 | 4.2
CCTACCGGGCCATTCAGAGGTCATTGATCATATG | 3.15 | 4.65 | 6.83 | 4.07 | 0.358 | 3.77 | 1.05 | 2.26 | 0.311 | 1.27 | 0.333 | 1.62 | -0.171 | -0.538 | 2.87 | 5.36 | 2.87 | 5.57 | 0.404 | 3.29
ATCTCTAGGTAAAGATATTTCAGTGAATGCAAAT | 0.207 | 0.268 | 0.422 | 0.346 | 0.74 | 0.352 | 0.976 | 0.732 | 0.499 | 0.83 | 2.46 | 1.88 | 1.53 | 1.33 | 0.424 | 0.367 | 0.337 | 0.994 | 1.26 | 0.0831
TCAGACAGGTGAGGGTAACTCAGGTACGCAGTCG | 0.261 | 1.36 | -0.144 | 0.561 | -0.273 | 0.983 | 0.558 | 1.46 | 3.02 | 2.23 | 2.09 | 1.08 | 0.134 | -0.531 | 0.237 | 0.408 | -0.0185 | 0.722 | -0.208 | 1.02
TTACCAAGGTGAGCTGAGGACGTTGATCCAACTC | 1.1 | -0.166 | -0.767 | -0.542 | -1.14 | 0.258 | -0.0163 | -0.267 | -0.263 | -0.212 | 0.681 | 1.36 | -0.327 | -0.329 | -0.722 | 2.25 | -0.289 | 1.03 | -0.906 | 1.05
AGTCAAAGTTCATCTAGGTTACGTAAGATATGCT | 6.68 | 6.16 | 6.06 | 3.95 | 2.11 | 4.96 | 6.9 | 6.6 | 4.02 | 5.95 | 1.81 | 4.48 | 1.59 | 1.1 | 2.63 | 5.66 | 10.7 | 4.25 | 1.94 | 4.99
ATCTTTAGGTAAGACTCAGTTCAGTGAAGAACGC | 0.459 | 0.502 | 0.392 | 0.259 | 0.931 | 0.478 | 0.122 | 0.267 | 0.146 | 0.0526 | 0.866 | 0.683 | 1.19 | 0.877 | 0.751 | 1.35 | 1.56 | 0.837 | 1.14 | 0.585
ATCGAAAGGTCGTGAGATGAGTATACAGAAAGGC | 4.78 | 3.98 | 0.0145 | 3 | 0.525 | 5.17 | 3.63 | 3.8 | 1.53 | 2.49 | -0.3 | 1.61 | 1.59 | 1.02 | 1.18 | 3 | 0.0556 | 3.62 | 0.436 | 3.91
CGTCCAAGGTCAAGGTCAGTGAGAGAGACTCGAA | 7.65 | 5.63 | 1.24 | 4.59 | 0.615 | 6.05 | 6.16 | 6.13 | 2.58 | 4.79 | 3.51 | 4.84 | 1.23 | 2.41 | 3.47 | 4.79 | 1.08 | 5.05 | 1.59 | 5.69
AGTCAAAGTTCAGGACGAGGTAACGCAAAGCACG | 3.93 | 3.88 | 1.08 | 2.03 | 0.0872 | 3.33 | 4.31 | 4.9 | 1.97 | 3.87 | -0.0629 | 1.75 | 0.41 | -0.132 | 1.73 | 2.72 | 1.03 | 2.78 | 0.826 | 4.33
ATCGAACGGTCGTGAGGTGAGTATACAGAAAGGC | 0.0725 | -0.0756 | -0.243 | -0.299 | -0.457 | 0.134 | 0.66 | -0.0797 | -0.119 | -0.0767 | -0.977 | 0.391 | 0.438 | 0.339 | 0.0797 | 0.0108 | -0.33 | 0.461 | 0.0209 | 1.08

From the supplement of paper PMC6555819
